The source of these data is ChEMBL document CHEMBL1961873, “Compounds: GSK PKIS; Assays: Nanosyn kinase panel” (2012).

For assay [1], the target named is Mast/stem cell growth factor receptor Kit (Homo sapiens) (UniProt P10721). The conditions noted are these: at 1 µM.
The test system of assay [2] is Mast/stem cell growth factor receptor Kit (Homo sapiens), P10721 [D816V]. The settings on record: at 0.1 µM.
For assay [3] the test system is unchanged. The settings on record: at 1 µM.
The test system of assay [4] is Mast/stem cell growth factor receptor Kit (Homo sapiens), P10721 [T670I]. The conditions noted are these: at 0.1 µM.
Assay [5] has the same test system. The conditions noted are these: at 1 µM.
Assay [6] concerns Mast/stem cell growth factor receptor Kit (Homo sapiens), P10721 [V560G]. The settings on record: at 0.1 µM.
Assay [7] shares this test system. The settings on record: at 1 µM.
Assay [8] deals with Tyrosine-protein kinase Lck (Homo sapiens) (UniProt P06239). The settings on record: at 0.1 µM.
The target is the same in assay [9]. The conditions noted are these: at 1 µM.
Assay [10] deals with Leukocyte tyrosine kinase receptor (Homo sapiens) (UniProt P29376). The conditions noted are these: at 0.1 µM.
For assay [11] the target is unchanged. The conditions noted are these: at 1 µM.
Assay [12] has as its target Tyrosine-protein kinase Lyn (Homo sapiens) (UniProt P07948). The conditions noted are these: at 0.1 µM.
Assay [13] shares this target. The conditions noted are these: at 1 µM.
Assay [14] has the same target. The conditions noted are these: at 0.1 µM. The source holds these as a separate data set.
Assay [15] has the same target. The settings on record: at 1 µM. The source holds these as a separate data set.
Assay [16] has as its target T1, Tyrosine-protein kinase Mer (Homo sapiens) (UniProt Q12866).
T1 sequence (whole entry): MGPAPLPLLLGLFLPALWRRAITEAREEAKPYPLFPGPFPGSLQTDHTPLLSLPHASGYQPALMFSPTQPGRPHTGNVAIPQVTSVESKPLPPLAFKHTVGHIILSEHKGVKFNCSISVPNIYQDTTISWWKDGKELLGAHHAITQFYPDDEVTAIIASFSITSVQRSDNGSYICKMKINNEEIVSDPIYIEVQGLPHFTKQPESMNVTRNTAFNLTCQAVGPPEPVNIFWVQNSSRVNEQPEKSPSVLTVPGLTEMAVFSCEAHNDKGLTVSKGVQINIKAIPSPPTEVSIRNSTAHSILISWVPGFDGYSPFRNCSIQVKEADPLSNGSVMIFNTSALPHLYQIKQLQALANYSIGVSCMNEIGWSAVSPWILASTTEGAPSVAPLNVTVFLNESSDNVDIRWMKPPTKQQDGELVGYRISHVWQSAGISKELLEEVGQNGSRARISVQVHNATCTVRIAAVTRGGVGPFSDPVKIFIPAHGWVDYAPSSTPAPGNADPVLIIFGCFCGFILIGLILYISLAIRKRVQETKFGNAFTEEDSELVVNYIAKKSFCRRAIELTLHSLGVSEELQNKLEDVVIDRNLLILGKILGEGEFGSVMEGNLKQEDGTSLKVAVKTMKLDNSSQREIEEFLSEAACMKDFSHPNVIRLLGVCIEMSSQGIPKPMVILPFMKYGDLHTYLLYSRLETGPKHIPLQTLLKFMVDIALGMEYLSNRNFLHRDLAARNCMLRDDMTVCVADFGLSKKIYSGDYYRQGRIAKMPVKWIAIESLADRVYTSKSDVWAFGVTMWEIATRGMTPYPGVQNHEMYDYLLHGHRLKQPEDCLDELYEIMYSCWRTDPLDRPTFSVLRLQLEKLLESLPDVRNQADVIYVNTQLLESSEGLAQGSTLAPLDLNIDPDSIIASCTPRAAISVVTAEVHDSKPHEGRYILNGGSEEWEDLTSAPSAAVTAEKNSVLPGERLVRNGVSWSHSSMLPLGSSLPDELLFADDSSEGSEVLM
The conditions noted are these: at 0.1 µM.

Assay [17] has as its target T1, Tyrosine-protein kinase Mer (Homo sapiens). The settings on record: at 1 µM.
The target of assay [18] is Hepatocyte growth factor receptor (Homo sapiens) (UniProt P08581). The conditions noted are these: at 0.1 µM.
For assay [19] the target is unchanged. The conditions noted are these: at 1 µM.
The target in assay [20] is T2, Muscle, skeletal receptor tyrosine-protein kinase (Homo sapiens) (UniProt O15146).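 Note: values are mean inhibition of MuSK from the GSK PKIS kinase screening panel.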
T2 sequence (whole entry): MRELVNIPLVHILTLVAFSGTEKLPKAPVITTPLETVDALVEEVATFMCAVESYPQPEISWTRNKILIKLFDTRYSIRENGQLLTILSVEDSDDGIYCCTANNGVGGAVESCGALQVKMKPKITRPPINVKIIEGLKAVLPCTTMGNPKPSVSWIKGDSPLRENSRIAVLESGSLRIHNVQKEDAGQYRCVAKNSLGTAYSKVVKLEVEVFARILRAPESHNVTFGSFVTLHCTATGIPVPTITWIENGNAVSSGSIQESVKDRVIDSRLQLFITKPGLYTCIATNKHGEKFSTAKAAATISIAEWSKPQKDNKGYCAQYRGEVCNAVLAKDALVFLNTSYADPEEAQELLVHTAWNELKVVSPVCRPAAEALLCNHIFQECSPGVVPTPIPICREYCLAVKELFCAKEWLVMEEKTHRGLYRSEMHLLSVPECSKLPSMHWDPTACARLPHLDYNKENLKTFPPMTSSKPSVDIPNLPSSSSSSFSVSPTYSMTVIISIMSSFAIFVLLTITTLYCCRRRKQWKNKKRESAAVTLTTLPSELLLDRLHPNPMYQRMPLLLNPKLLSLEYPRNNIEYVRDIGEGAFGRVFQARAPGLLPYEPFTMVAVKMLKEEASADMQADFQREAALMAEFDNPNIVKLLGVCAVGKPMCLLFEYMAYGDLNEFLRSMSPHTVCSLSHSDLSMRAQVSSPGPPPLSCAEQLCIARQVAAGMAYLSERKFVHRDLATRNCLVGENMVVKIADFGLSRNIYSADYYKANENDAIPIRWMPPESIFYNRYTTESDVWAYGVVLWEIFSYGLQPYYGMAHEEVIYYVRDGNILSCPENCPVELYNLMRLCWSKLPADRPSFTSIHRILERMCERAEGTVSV
The conditions noted are these: at 0.1 µM.

Sequence of Mast/stem cell growth factor receptor Kit (Homo sapiens), P10721 [D816V] (P10721 whole entry D816V): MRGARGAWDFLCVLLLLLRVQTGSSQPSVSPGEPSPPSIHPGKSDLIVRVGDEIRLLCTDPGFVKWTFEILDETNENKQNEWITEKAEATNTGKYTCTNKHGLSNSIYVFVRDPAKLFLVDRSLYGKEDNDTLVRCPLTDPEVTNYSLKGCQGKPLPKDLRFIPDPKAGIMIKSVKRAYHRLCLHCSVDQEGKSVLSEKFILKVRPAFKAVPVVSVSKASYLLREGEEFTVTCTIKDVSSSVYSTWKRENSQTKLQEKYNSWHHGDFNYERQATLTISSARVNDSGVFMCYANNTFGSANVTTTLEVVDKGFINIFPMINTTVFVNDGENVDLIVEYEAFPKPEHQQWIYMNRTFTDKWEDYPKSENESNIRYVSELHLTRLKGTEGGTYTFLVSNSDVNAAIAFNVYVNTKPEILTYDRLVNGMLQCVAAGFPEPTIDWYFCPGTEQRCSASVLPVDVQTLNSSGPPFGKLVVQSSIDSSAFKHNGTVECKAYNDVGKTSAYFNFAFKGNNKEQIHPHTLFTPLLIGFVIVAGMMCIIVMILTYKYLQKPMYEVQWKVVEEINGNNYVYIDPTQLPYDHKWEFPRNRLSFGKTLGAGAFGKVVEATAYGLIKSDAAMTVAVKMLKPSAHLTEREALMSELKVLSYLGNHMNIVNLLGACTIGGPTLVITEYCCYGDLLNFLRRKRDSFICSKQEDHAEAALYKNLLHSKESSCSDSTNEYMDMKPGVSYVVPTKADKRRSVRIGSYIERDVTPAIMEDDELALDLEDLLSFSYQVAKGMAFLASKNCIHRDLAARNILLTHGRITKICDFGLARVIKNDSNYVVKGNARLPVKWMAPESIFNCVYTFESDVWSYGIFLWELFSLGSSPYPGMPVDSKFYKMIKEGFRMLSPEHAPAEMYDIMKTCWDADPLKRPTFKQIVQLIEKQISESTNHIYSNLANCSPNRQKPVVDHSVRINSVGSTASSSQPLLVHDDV
Sequence of Tyrosine-protein kinase Lck (Homo sapiens) (P06239 2-509 limits assumed): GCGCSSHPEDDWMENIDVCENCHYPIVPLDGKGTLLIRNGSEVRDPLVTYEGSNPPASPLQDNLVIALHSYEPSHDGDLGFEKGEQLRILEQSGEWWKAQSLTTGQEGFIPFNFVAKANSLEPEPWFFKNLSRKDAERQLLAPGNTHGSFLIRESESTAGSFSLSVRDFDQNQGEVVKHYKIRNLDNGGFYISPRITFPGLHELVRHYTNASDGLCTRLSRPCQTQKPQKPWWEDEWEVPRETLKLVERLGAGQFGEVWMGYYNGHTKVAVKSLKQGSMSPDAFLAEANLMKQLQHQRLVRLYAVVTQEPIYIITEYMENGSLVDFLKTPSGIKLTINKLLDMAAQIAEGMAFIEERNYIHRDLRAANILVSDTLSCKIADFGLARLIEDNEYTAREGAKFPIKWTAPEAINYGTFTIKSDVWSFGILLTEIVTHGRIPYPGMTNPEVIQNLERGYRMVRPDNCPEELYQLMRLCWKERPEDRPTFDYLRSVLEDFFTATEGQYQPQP
Sequence of Mast/stem cell growth factor receptor Kit (Homo sapiens), P10721 [T670I] (P10721 whole entry T670I): as the sequence (P10721 whole entry D816V) above, with T670I, V816D counted along it
Sequence of Hepatocyte growth factor receptor (Homo sapiens) (P08581 whole entry): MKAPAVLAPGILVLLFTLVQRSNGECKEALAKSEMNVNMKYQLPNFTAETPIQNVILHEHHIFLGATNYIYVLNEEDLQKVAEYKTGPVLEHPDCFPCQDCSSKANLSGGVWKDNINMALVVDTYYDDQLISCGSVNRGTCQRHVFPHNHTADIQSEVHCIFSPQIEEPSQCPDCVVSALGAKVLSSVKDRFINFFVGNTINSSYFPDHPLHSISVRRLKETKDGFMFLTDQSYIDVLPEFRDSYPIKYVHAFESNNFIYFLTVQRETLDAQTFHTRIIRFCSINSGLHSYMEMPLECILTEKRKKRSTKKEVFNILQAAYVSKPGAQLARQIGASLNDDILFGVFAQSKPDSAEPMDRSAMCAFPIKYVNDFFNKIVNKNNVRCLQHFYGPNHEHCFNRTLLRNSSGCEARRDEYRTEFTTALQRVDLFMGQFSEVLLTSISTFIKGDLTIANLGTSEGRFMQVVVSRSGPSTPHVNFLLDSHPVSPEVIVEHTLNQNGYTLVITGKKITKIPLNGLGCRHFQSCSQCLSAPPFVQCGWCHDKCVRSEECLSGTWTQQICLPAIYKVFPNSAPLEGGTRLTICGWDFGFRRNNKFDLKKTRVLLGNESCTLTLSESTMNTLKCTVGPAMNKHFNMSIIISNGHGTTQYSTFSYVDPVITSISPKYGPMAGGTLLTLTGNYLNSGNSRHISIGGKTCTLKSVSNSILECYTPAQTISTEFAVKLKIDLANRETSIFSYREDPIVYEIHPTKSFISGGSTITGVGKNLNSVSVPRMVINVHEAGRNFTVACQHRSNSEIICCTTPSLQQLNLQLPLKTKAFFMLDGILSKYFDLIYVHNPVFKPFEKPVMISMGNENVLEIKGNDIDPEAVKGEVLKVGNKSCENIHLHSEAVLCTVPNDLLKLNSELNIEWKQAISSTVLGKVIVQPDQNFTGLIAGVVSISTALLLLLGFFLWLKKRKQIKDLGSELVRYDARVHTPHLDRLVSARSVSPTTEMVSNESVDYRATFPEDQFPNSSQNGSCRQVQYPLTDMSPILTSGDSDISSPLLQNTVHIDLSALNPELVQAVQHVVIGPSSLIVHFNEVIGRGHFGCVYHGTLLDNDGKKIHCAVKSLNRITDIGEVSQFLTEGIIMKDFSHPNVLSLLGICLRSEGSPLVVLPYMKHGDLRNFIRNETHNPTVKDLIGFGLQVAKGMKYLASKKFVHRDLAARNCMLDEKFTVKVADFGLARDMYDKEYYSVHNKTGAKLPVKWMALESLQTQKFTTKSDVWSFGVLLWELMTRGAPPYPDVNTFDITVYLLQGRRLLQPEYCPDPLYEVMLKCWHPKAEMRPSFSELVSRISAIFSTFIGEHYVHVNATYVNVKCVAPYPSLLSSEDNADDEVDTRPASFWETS
Sequence of Leukocyte tyrosine kinase receptor (Homo sapiens) (P29376 whole entry): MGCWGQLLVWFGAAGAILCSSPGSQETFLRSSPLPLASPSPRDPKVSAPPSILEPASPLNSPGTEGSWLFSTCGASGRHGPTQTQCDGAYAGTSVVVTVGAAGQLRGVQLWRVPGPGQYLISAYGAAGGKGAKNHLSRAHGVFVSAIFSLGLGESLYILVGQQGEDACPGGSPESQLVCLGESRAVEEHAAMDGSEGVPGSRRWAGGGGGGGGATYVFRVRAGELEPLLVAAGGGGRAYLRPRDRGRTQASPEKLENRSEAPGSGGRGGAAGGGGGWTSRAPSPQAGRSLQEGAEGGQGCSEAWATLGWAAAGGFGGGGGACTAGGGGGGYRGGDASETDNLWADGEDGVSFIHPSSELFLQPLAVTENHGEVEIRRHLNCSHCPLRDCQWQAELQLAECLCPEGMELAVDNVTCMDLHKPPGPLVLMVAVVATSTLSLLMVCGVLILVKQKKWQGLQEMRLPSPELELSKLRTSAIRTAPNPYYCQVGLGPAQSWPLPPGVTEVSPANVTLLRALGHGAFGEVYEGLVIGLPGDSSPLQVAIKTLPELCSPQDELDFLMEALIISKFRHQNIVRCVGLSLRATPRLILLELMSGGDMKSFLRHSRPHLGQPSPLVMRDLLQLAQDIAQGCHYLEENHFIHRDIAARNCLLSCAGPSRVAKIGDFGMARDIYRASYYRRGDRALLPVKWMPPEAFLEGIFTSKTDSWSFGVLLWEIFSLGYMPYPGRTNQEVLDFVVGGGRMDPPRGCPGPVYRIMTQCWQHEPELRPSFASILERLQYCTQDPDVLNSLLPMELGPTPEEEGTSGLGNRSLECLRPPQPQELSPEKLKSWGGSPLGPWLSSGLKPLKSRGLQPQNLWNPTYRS
Sequence of Mast/stem cell growth factor receptor Kit (Homo sapiens), P10721 [V560G] (P10721 whole entry V560G): as the sequence (P10721 whole entry D816V) above, with V560G, V816D counted along it
Sequence of Mast/stem cell growth factor receptor Kit (Homo sapiens) (P10721 whole entry): as the sequence (P10721 whole entry D816V) above, with V816D counted along it
Sequence of Tyrosine-protein kinase Lyn (Homo sapiens) (P07948 2-512 limits assumed): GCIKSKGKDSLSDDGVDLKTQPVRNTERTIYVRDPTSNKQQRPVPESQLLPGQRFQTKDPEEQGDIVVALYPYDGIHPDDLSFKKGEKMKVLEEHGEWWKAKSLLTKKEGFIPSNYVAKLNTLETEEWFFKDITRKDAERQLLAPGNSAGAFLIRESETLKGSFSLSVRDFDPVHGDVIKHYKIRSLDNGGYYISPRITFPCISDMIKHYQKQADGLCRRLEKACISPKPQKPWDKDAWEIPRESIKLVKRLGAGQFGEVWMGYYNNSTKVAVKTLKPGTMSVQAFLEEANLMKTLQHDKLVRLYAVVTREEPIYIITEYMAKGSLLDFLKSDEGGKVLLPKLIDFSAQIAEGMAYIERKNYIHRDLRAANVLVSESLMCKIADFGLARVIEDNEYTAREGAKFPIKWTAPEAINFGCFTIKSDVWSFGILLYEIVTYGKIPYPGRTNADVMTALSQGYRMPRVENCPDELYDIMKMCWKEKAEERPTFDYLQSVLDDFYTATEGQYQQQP

In the case of `CN1CCC(n2cnc(-c3ccc(F)cc3)c2-c2ccnc(N)n2)CC1`, the inhibition in assay [1] was 9.51%; in assay [2] it was 5.49%; in assay [3], 7.78%; in assay [4] it was 4.69%; in assay [5], 3.03%; in assay [6], -0.68%. Further, the inhibition in [7] was found to be 3.94%; in assay [8], 2.45%; in [9] it was 13.7%; in assay [10] it was 2.54%; in assay [11] it was 4.69%; in [12] it was 1.99%. Moreover, the inhibition is 10.1% in [13]; 1.43% in assay [14]; 6.85% in assay [15]; 0.51% in assay [16]; 6.73% in assay [17]; 2.36% in assay [18]. For the same compound, the inhibition was 0.93% in [19] and 0.53% in assay [20].
Consider `Clc1ccc(-c2nn3ncccc3c2-c2ccnc(Nc3ccccc3)n2)cc1`, for which the inhibition was 66.9% in [1]; 1.51% in [2]; -1.04% in assay [3]; -3.61% in assay [4]; 9.51% in assay [5]; 3.31% in assay [6]. The inhibition in assay [7] amounted to 39.8%; in [8], 13.9%; in [9], 60%; in [10] it was 1.38%; in assay [11] it was 3.81%; in [12], 7.57%. The inhibition turned out to be 40.7% in assay [13]; 4.2% in [14]; 35.4% in [15]; 0.11% in [16]; 6.33% in [17]; 4.95% in [18]. Moreover, the inhibition in assay [19] came out at 4.06%; in [20], 1.49%.
In the case of `Cc1cccc2c1NC(=O)/C2=N\Nc1ccc(S(N)(=O)=O)cc1`, the inhibition is 34.3% in assay [1]; 1.59% in [2]; -1.26% in [3]; 6.87% in assay [4]; 7.06% in assay [5]; 2.17% in [6]. Further, the inhibition amounted to 6.53% in assay [7]; 1.96% in assay [8]; 2.95% in [9]; 2.01% in [10]; 2% in [11]; 3.38% in assay [12]. Further, the inhibition in [13] was found to be 5.9%; in assay [14] it was 1.15%; in assay [15], 2.52%; in assay [16] it was 1.25%; in [17], 2.98%; in [18], 4.07%. The inhibition is -0.51% in [19] and 2.77% in assay [20].
Consider `CCCN1CCC(c2ccc(Nc3nc(Nc4cc(F)ccc4C(N)=O)c4cc[nH]c4n3)c(OC)c2)CC1`, for which the inhibition is 23.6% in assay [1]; 7.89% in assay [2]; 4.96% in [3]; 4.05% in assay [4]; 8.96% in assay [5]; -2.53% in assay [6]. Moreover, the inhibition in assay [7] is 1.43%; in [8] it was 2.44%; in [9], 9.44%; in assay [10], 94.6%; in assay [11] it was 95%; in [12], 6.55%. In addition, the inhibition was 11.2% in assay [13]; 4.92% in [14]; 7.3% in assay [15]; 2.18% in assay [16]; 20% in [17]; 8.25% in [18]. The inhibition in [19] came out at 22.9%; in assay [20] it was 4.34%.
Regarding `[O-][S+]1CCN(Cc2ccc(-c3ccc4ncnc(Nc5ccc(OCc6cccc(F)c6)c(Cl)c5)c4c3)o2)CC1`, the inhibition was 10.1% in assay [1]; 6.9% in assay [2]; 3.81% in assay [3]; 2.75% in assay [4]; 5.16% in [5]; -2.67% in assay [6]. Also, the inhibition in assay [7] is -0.28%; in assay [8], 2.85%; in assay [9], 8.2%; in assay [10] it was 7.04%; in assay [11], 7.31%; in assay [12] it was 6.15%. Moreover, the inhibition in assay [13] was found to be 8.63%; in [14], 5.42%; in [15] it was 7.66%; in assay [16], 2.54%; in [17] it was 31%; in assay [18], 11.9%. Further, the inhibition in assay [19] was 10.6%; in assay [20], 3.52%.
`Fc1ccc(-c2nn3ccccc3c2-c2ccncc2)cc1`: the inhibition in assay [1] is 12.1%; in [2], -1.36%; in assay [3] it was -0.05%; in assay [4], -0.12%; in assay [5], 1.47%; in assay [6], -1.06%. Moreover, the inhibition in assay [7] worked out at 1.71%; in assay [8], 1.24%; in assay [9], 5.7%; in assay [10], 1.27%; in assay [11], 0.03%; in [12] it was 0.64%. For the same compound, the inhibition was 6.12% in assay [13]; 0.28% in assay [14]; 4.71% in assay [15]; 1.48% in [16]; 2.6% in assay [17]; -1.86% in assay [18]. Besides, the inhibition worked out at 3.37% in assay [19] and 3.06% in assay [20].
